The list is not random: actives were taken first. Their share in the collection is about 11%.
HEK293 tox – HEK 293 cell cytotoxicity. HEK 293 viability, ATP luminescence (CellTiter-Glo), 48-72 h. Potency, µM (highest dose often 115 µM), without a hit: at the top dose activity change, negative = cytotoxicity, usual class: inhibitors. actives 6.6% (n = 94,000). AID 1345083; also: nearly all actives have a fitted effect of over 60% in size
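Viability of HEK 293 cells, plated at 250 cells/well, was judged by cellular ATP after compound treatment for 48 or 72 hr. Luminescence was imaged 10 min after CellTiter-Glo addition at room temperature.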
3T3 cytotox – NIH 3T3 cell cytotoxicity | AID 1345082 | Potency, µM (series often up to 96.7 µM), without a hit: at the highest dose activity change, negative = cytotoxicity, usual class: inhibitors | NIH 3T3 viability, CellTiter-Glo ATP luminescence, 48-72 h | actives 4.3% (n = 94,000); also: nearly all actives have a fitted effect of over 55% in size
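Viability of NIH 3T3 cells after 48 or 72 hr compound treatment at 37 °C was assessed by CellTiter-Glo, with luminescence imaged following a 10 min room-temperature step.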
hNpr1 antagonist – antagonists of human natriuretic peptide receptor Npr1; P16066; actives 1.6% (n = 76,000); Potency, µM (titrated, usually from 46.3 µM), without a hit: at the top dose activity change, negative = inhibition, actives largely listed as inhibitors; HEK293 hNpr1 GloSensor cGMP, ANP-stimulated luminescence; AID 1347048; calls by dose curve; also: nearly all actives have a fitted effect of over 60% in size
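HEK293 cells stably expressing human Npr1 and cGMP GloSensor pGS-40F, loaded 2 h with 2% GloSensor reagent, given compound 30 min at room temperature. Luminescence read before and 20 min after 0.1 nM hNppA.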
FLuc inh – blocks purified firefly luciferase enzyme activity | purified P. pyralis luciferase, luminescence, biochemical | actives 2.5% (n = 76,000) | AID 1347043 | Potency, µM (series often up to 115 µM), most hits filed as inhibitors; also: nearly all actives have a fitted effect of over 65% in size
Target sequence (P08659 whole entry, looked up): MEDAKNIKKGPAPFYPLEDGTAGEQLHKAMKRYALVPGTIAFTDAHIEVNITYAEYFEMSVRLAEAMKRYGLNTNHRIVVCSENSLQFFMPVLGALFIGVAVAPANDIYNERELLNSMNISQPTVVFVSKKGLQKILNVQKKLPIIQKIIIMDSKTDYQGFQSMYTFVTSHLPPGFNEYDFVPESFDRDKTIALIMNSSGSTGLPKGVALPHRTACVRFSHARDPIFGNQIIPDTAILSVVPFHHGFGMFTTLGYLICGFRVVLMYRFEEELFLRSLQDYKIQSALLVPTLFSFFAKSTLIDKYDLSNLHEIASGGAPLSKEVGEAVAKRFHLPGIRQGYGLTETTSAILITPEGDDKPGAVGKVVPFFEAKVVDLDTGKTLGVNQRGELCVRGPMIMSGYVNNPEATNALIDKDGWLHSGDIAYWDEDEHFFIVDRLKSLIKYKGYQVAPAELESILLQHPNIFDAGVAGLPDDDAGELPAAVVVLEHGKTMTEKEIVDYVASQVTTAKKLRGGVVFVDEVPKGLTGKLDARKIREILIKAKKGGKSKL
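Cell-free enzyme assay, 10nM P. pyralis luciferase, luciferin and ATP each at 10uM. Inhibition profiled over a 6-point titration, read as luminescence.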
* marks the source's active call; other numbers are inactive results; i = inactive; ? = inconclusive; nt = no result shown; [ ] = remark or other dose. Unless noted, calls follow the shape of the dose curve; as a rule, active = well fitted curve in the direction sought with a large enough effect; inconclusive = small, poorly fitted or top-dose-only effect, or another doubt; inactive = no such curve, though single readings can be large; an effect the other way counts as inactive or inconclusive. % is scaled to controls: 0 for no effect and ±100 for the full control effect; potency is read from the fitted curve at half-maximal effect.

SMILES | HEK293 tox | 3T3 cytotox | hNpr1 antagonist | FLuc inh
O=C1CC(c2ccccc2)N(Cc2ccncc2)CCCN(C(=O)COc2ccc(F)cc2)CCN1 (stereo unspecified) | ? | -19% | 1% | i
Cc1nc(CC(=O)NCc2ccc3[nH]c(-c4ccc(F)cc4)c(C)c3c2)cs1 | ? | ? | ? | 35µM*
Cc1cccc(C)c1OC1CN(c2cc(C3CC(O)C3)nc(N)n2)C1 (stereo unspecified) | 35µM* | -21% | -7% | i
CCN1CCN(C(=O)c2nc3sccn3c2-c2ccccc2)CC1 | 0%[172 µM] | -3%[138 µM] | nt | nt
Cc1cc(C)c(CNC(=O)c2nc(-c3cccc(F)c3)cc3c2ccn3C)c(=O)[nH]1 | ? | -29%[138 µM] | 1%[70.6 µM] | i
O=C(NCCc1ccncc1)C1c2ccccc2C(=O)N(C2CCCCC2)C12CCCCC2 (stereo unspecified) | 40µM* | ? | -30% | i
O=C(c1ccco1)N1CCCC(CCc2cccc(F)c2)C1 (stereo unspecified) | 79µM* | ? | 6% | i
COc1ncccc1-c1ncc2c(n1)OCCN(c1cccc(C(F)(F)F)c1)C2=O | -16%[172 µM] | 25µM* | 1%[70.6 µM] | i
CCc1nc2c(c(-c3ccc(OC)cc3)n1)CCN(Cc1ccc(F)cc1)CC2 | ? | -7% | nt | nt
CC(C)c1ccc(CN2CC(CN[S+](=O)([O-])c3ccccc3)C3(C2)CN(c2ccccc2)C3)cc1 (stereo unspecified) | ? | 40µM* | -4% | i
O=C(NCC1CCN(c2cc(-c3ccc(Cl)cc3)[nH]n2)CC1)c1cc(C2CC2)[nH]n1 | ? | 35µM* | ? | ?
COc1ccc(CCC(=O)N2CCn3nnc(CCC(=O)N4CCCC4)c3C2)cc1 | -22% | -32% | nt | nt
O=C(NCc1cccc(F)c1)C1CCCCN1Cc1ccc(-c2cccs2)cc1 (stereo unspecified) | 20µM* | 28µM* | nt | nt
COc1c(F)cc(CN2CCCC3(CCNC3)C2)cc1F (stereo unspecified) | ? | ? | 0% | i
COc1cccc(NC(=O)C2(C)COCc3cnc(Nc4ccccc4)nc32)c1 (stereo unspecified) | 100µM* | 79µM* | -20%[70.6 µM] | i
COc1ccc(-c2nc(C)nc3c2CN(C(=O)NC2CCCC2)CC3)cc1 | -10% | -24% | nt | nt
Cc1cc(F)ccc1-c1[nH]nc2ncc(-c3ccnn3C)nc12 | ? | -25%[138 µM] | -12%[70.6 µM] | i
Cc1nc(N2CCC(NC(=O)c3cccs3)CC2)cc(C(F)(F)F)n1 | ? | ? | -20% | i
O=C(O)c1ccc(CN2C[C@@H]3OCC(=O)N(CC4CC4)[C@@H]3C2)cc1 | -2%[172 µM] | 4%[138 µM] | 0%[70.6 µM] | i
O=C(c1cccc(Cl)c1)N1CCC2(CC1)CCN(Cc1cccs1)c1ccccc1O2 | 28µM* | ? | -5% | i
COc1ccc(C(=O)N2CCCC(Cc3ncc(C)n3Cc3ccccc3)C2)c(OC)c1 (stereo unspecified) | -21% | -7% | -3% | 22µM*
CN(Cc1ccccc1)C(=O)C1CCN(c2cc(C3CC(O)C3)ncn2)CC1 (stereo unspecified) | ? | -38% | 13µM* | i
Clc1ccc(-c2cnc([C@@H]3COCCN3Cc3ccccc3)[nH]2)s1 | 100µM* | 79µM* | ? | i
COc1cccc(C(=O)N(C)Cc2ccc(F)cc2)c1 | -28%[172 µM] | -19%[138 µM] | 0%[70.6 µM] | i
COc1ccc(CNC[C@H]2O[C@H](Cc3cc(-c4ccccc4)on3)CC[C@@H]2O)cc1 | 89µM* | 40µM* | -19%[70.6 µM] | i
SMILES | HEK293 tox | 3T3 cytotox | hNpr1 antagonist | FLuc inh
COc1ccccc1CN1CCOc2cc([S+](=O)([O-])N(C)C)ccc2C1 | 89µM* | ? | -7%[70.6 µM] | i
O=C(C1CCOCC1)N1CCC(Oc2ccccc2-c2nc(-c3ccccc3)no2)C1 (stereo unspecified) | 32µM* | ? | 2% | i
COCCOc1ncccc1-c1noc([C@@H]2CCCN2Cc2cccc(C#N)c2)n1 | ? | -16%[174 µM] | 1%[70.6 µM] | i
O=C(NCC1(COc2cccnc2)C[C@@H](O)[C@@H](O)C1)C1CC1 (stereo partly specified) | 32µM* | ? | ? | i
COc1ccc(CNC[C@H]2Cn3cc(-c4ccccc4)nc3CO2)cc1 | ? | ? | 2%[70.6 µM] | i
O=C1c2cc(N3CCOCC3)nc(-c3ccc(F)cc3)c2CN1CC1CC1 | 100µM* | ? | -20%[70.6 µM] | i
c1ccc(-c2noc(Nc3ccc4c(c3)OCCO4)n2)cc1 | 40µM* | ? | -29% | 22µM*
O=C(c1cc2cc(F)ccc2[nH]1)N1CCCC(CO)(Cc2cccc(Cl)c2)C1 (stereo unspecified) | 79µM* | ? | -19% | ?
C[S+](=O)([O-])N1CCC(c2nnc3n2C(C(=O)NCCc2ccc(Cl)cc2)CC3)CC1 (stereo unspecified) | 0% | -14% | nt | nt
CN(C)c1ccc(C(=O)NC2CCN(c3cc(-c4ccc(Cl)cc4)[nH]n3)C2)cc1 (stereo unspecified) | ? | ? | -22% | i

Compound activity from PubChem.
